Structures are written as SMILES. Calls of active or inactive are those of the source. Unless noted, how the calls were made is not given here.

Assay [1] in a line: compound effects on lung adenocarcinoma cell viability – A549, calcein-AM fluorescence, 48 h, basal, profiling panel (AID 1162). Further: test concentration not given here. The conditions noted are these: higher = more signal.
The nature of assay [2]: compound effects on differentiated 3T3-L1 adipocyte viability – cell-based, 3T3-L1 adipocytes, calcein-AM fluorescence, 48 h, basal, profiling panel (AID 1163). Further: test concentration not given here. The conditions noted are these: 3T3-L1 adipocytes viability, higher = more signal.
Assay [3] in a line: compound effects on hepatocellular carcinoma cell viability – HepG2, calcein-AM fluorescence, 48 h, basal, profiling panel (AID 1164). Further: test concentration not given here. Conditions: higher = more signal.
A short description of assay [4]: compound effects on multiple myeloma cell viability – MM1S, calcein-AM fluorescence, 48 h, basal, profiling panel (AID 1165). Further: test concentration not given here. The conditions noted are these: higher = more signal.
The nature of assay [5]: calcein-AM signal in unstimulated myeloma cells – cell-based, calcein-AM fluorescence, 48 h, PK04 Diversity Set, profiling panel (AID 1166).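 Further: cells grown under basal conditions without added stimulus; test concentration not given here.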 Conditions: RPMI8226 myeloma viability, higher = more signal.
The nature of assay [6]: JC-1 mitochondrial signal, unstimulated HepG2 cells – cell-based, JC-1 fluorescence, 24 h, 100 nL compound, profiling panel (AID 1167). Further: test concentration not given here. The conditions noted are these: HepG2 mitochondrial potential, higher = more signal.
The nature of assay [7]: JC-1 mitochondrial signal, unstimulated adipocytes – cell-based, JC-1 fluorescence, 3T3-L1 adipocytes, 24 h, 100 nL compound, profiling panel (AID 1168). Further: test concentration not given here. Conditions: JC-1 mitochondrial fluorescence, higher = more signal, called active from +8 up or from −8 down.
Assay [8] in a line: JC-1 mitochondrial signal, unstimulated myeloma cells – cell-based, JC-1 fluorescence, RPMI8226, 24 h, 100 nL compound, profiling panel (AID 1169). Further: test concentration not given here. Conditions: JC-1 mitochondrial potential fluorescence, higher = more signal.
Assay [9] is described as follows: JC-1 mitochondrial signal, unstimulated MM1S myeloma – cell-based, JC-1 fluorescence, 24 h, 100 nL compound, profiling panel (AID 1170). Further: test concentration not given here. The conditions noted are these: MM1S mitochondrial potential, higher = more signal.
Assay [10] is described as follows: resazurin metabolic signal in A549 cells – cell-based, resazurin fluorescence, 24 h, PK04 Diversity Set, profiling panel (AID 1171). Further: test concentration not given here. The conditions noted are these: A549 viability, higher = more signal, called active from +8 up or from −8 down.
A short description of assay [11]: resazurin metabolic signal in HepG2 cells – cell-based, resazurin fluorescence, 24 h, PK04 Diversity Set, profiling panel (AID 1172). Further: test concentration not given here. The conditions noted are these: HepG2 viability, higher = more signal.
Assay [12] can be described thus: budding yeast growth changes without added modifier – OD600, strain BY4716, 24 h, basal condition, primary screen (AID 1173). Conditions: S. cerevisiae BY4716 growth, OD600, 24 h; higher = more signal, called active from +8 up or from −8 down.
Assay [13] can be described thus: viability profiling in MM1S myeloma cells – cell-based, resazurin fluorescence, basal, 24 h, PK04 Diversity Set, profiling panel (AID 1174). Further: test concentration not given here. The conditions noted are these: higher = more signal, called active from +8 up or from −8 down.
In assay [14] the target is Dihydroorotate dehydrogenase (quinone), mitochondrial (Plasmodium falciparum (isolate 3D7)) (UniProt Q08210). Description: inhibition of P. falciparum DHODH – biochemical, C-terminal His tag, absorbance 600 nm, primary screen (AID 1175).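 Further: recombinant parasite enzyme with a five histidine tag at its C terminus; test concentration not given here.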 Conditions: PfDHODH enzyme, DCIP absorbance 600 nm; higher = more signal, called active from +8 up or from −8 down.
A short description of assay [15]: inhibition of PAO1 biofilm formation – strain PAO1, LB-PBS medium, absorbance 600 nm, primary screen (AID 1176). Further: test concentration not given here. The conditions noted are these: P. aeruginosa PAO1 growth/biofilm, A600, 12 h; higher = more signal.
Assay [16] is described as follows: growth modulation of vineyard yeast isolate – strain RM11-1a, OD600, basal, 24 h, primary screen (AID 1177).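 Further: cultures grown under basal conditions with no added stressor; test concentration not given here.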 The conditions noted are these: S. cerevisiae RM11-1a growth, OD600, 24 h; higher = more signal, called active from +8 up or from −8 down.
Assay [17] in a line: growth of efflux-deficient E. coli DRC39 – strain DRC39, OD650, 24 h, E. coli filamentation inducers, primary screen (AID 1178).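 Further: growth measured as culture turbidity by optical density at 650 nm; test concentration not given here.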 Conditions: E. coli DRC39 acrAB, higher = more signal, called active from +8 up or from −8 down.
Assay [18] is described as follows: growth of efflux-deficient E. coli DRC39 – strain DRC39, OD650, 48 h, E. coli filamentation inducers, primary screen (AID 1179).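 Further: screen aims at cell division blockers that make cells filament.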 The conditions noted are these: E. coli DRC39 delta-acrAB growth, higher = more signal, called active from +8 up or from −8 down.
Assay [19] can be described thus: viability profiling in RPMI8226 myeloma cells – cell-based, resazurin fluorescence, basal, 24 h, PK04 Diversity Set, profiling panel (AID 1180).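 Further: RPMI8826 multiple myeloma cell line at 5000 cells per well; test concentration not given here.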 The conditions noted are these: higher = more signal.
In assay [20] the target is E3 ubiquitin-protein ligase XIAP (Homo sapiens) (UniProt P98170). Nature of the assay: small molecules binding XIAP protein – biophysical, small-molecule microarray, fluorescence 635 nm, primary screen (AID 1181).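 Further: score merges 667 nm emission and signal to noise over triplicate slides.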 Conditions: higher = more signal.
Chain of E3 ubiquitin-protein ligase XIAP (Homo sapiens) (P98170 whole entry, looked up): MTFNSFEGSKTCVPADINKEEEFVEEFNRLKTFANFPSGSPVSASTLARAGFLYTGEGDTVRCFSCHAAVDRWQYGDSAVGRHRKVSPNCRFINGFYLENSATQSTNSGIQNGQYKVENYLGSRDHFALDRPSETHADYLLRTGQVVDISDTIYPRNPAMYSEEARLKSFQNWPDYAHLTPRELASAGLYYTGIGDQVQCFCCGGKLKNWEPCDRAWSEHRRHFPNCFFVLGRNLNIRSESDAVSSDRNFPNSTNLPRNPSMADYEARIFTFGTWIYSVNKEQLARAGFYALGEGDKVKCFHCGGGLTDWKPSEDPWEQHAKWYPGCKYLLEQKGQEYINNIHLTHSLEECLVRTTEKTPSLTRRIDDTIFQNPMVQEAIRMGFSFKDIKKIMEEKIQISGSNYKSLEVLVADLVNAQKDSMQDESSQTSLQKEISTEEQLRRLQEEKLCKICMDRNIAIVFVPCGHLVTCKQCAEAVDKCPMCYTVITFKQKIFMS

Chain of Dihydroorotate dehydrogenase (quinone), mitochondrial (Plasmodium falciparum (isolate 3D7)) (Q08210 whole entry, looked up): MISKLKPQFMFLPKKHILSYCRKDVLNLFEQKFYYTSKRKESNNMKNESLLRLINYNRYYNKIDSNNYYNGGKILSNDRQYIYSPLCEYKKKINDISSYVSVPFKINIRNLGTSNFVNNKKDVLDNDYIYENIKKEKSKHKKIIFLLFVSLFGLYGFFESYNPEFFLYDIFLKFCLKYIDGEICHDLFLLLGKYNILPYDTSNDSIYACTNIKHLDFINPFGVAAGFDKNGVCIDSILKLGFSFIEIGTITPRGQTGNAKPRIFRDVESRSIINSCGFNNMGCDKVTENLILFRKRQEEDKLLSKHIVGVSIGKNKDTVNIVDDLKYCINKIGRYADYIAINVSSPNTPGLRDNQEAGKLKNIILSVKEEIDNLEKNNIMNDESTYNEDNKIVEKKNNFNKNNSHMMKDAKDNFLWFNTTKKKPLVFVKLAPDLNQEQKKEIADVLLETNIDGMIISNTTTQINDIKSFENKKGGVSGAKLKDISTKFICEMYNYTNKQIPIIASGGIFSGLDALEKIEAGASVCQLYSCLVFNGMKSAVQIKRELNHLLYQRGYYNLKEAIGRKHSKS

On to `C=CCC(OC(C)=O)[C@@H]1[C@@H](N(Cc2cccc3ccccc23)C(=O)c2ccc(-c3ccccc3)cc2)c2cc(OCCCO)ccc2N1C(=O)c1ccc(-c2ccccc2)cc1` (stereo not given in full), for which the z-score in assay [1] is 0.512; in assay [2], 0.842; in assay [3] it was 0.515; in assay [4], -0.484; in assay [5] it was 0.294; in assay [6], 0.78. For the same compound, the z-score in [7] is -1.97 (inactive); in assay [8], 0.603; in assay [9], 0.0821; in [10], 0.654 (inactive); in assay [11] it was -0.132; in [12] it was -0.166 (inactive). Also, the z-score in assay [13] is 0.116 (inactive); in [15], 0.055 (inactive); in assay [16], -0.929 (inactive); in assay [17], -0.277 (inactive); in assay [18], -0.228 (inactive); in assay [19], 0.0263. The composite z-score was -0.948 (inactive) in assay [14] and -0.114 in [20].
`CC(C)C(=C=CC[C@@H](O)c1cccc(OCCO)c1)C[C@@H](O)COCc1ccccc1`: the z-score was 1.05 in [1]; 1.32 in assay [2]; 0.512 in assay [3]; 0.0108 in [4]; 0.442 in [5]; 0.427 in assay [6]. Further, the z-score in assay [7] is 0.686 (inactive); in assay [8], 0.46; in [9] it was -0.794; in assay [10], 0.151 (inactive); in [11], 0.564; in assay [12], -1.91 (inactive). Moreover, the z-score in [13] is 0.301 (inactive); in assay [15] it was 0.424 (inactive); in assay [16] it was -2.4 (inactive); in assay [17], 0.789 (inactive); in assay [18], 0.633 (inactive); in assay [19] it was 0.47. For the same compound, the figures for the composite z-score in assay [14] and in [20] were -3.34 (inactive) and -0.119, respectively.
Consider `CC(C)=CCCC(C)=CC(O)C1C=CC2C(=O)N(c3ccccc3)C(=O)C2N1Nc1ccccc1F` (stereo not given), for which the z-score was 0.154 in assay [1]; 0.0094 in assay [2]; 0.443 in [3]; 0.381 in assay [4]; -0.93 in assay [5]; -0.143 in [6]. In addition, the z-score is -0.507 (inactive) in assay [7]; -0.271 in [8]; -0.426 in assay [9]; 0.598 (inactive) in assay [10]; 0.856 in [11]; -1.18 (inactive) in assay [12]. Also, the z-score in assay [13] is 0.47 (inactive); in [15], 0.505 (inactive); in [16], -0.54 (inactive); in assay [17] it was 0.131 (inactive); in [18], 0.739 (inactive); in assay [19], 1.22. In addition, the composite z-score in [14] was -0.323 (inactive); in assay [20] it was -0.21.
Consider `CC(C)CCC[C@@H](C)[C@H]1CC[C@@]2(C)C3=C(CC[C@]12C)[C@@]1(C)CC[C@H](OC(=O)c2ccccc2)C(C)(C)C1CC3` (stereo not given in full), for which the z-score in assay [1] was 0.667; in [2] it was 0.635; in [3], 0.771; in assay [4] it was 0.34; in assay [5], 0.201; in [6] it was 1.73. Also, the z-score in assay [7] is 1.1 (inactive); in assay [8], -0.671; in [9], -2.12; in [10], 0.774 (inactive); in [11], 0.533; in assay [12] it was 0.436 (inactive). The z-score is 0.351 (inactive) in assay [13]; 0.968 (inactive) in assay [15]; -1.61 (inactive) in assay [16]; 1.94 (inactive) in assay [17]; 1.57 (inactive) in assay [18]; 0.56 in assay [19]. The composite z-score was -1.48 (inactive) in assay [14] and -0.248 in assay [20].
For the compound `C[C@]1(C(=O)NCC(F)(F)F)c2ccccc2C(=O)N(Cc2ccccc2)[C@H]1c1ccc(CO)cc1`, the z-score in assay [1] was -0.431; in assay [2], -0.2; in assay [3] it was 0.57; in [4], -0.503; in [5], 0.514; in assay [6], 1.97. In addition, the z-score is 0.113 (inactive) in assay [7]; 0.824 in [8]; -1.07 in assay [9]; 0.0906 (inactive) in assay [10]; -0.398 in assay [11]; 0.0742 (inactive) in [12]. In addition, the z-score in [13] was 0.525 (inactive); in assay [15] it was -0.0807 (inactive); in assay [16], 0.433 (inactive); in [17], 0.242 (inactive); in assay [18], 0.824 (inactive); in [19], 0.937. In addition, the composite z-score was 0.721 (inactive) in assay [14] and -0.102 in assay [20].
Regarding `Cc1nc2cc(Br)ccc2c(=O)n1Cc1cccc(O)c1`, the z-score in [1] is -0.508; in assay [2], -0.396; in assay [3], 0.454; in assay [4] it was -0.301; in [5], 0.244; in assay [6], -0.0434. In addition, the z-score in [7] was 1.62 (inactive); in assay [8], -0.536; in assay [9] it was -0.432; in assay [10] it was 0.246 (inactive); in assay [11], 0.674; in [12] it was -0.496 (inactive). Besides, the z-score in assay [13] is -1.23 (inactive); in assay [15] it was 1.38 (inactive); in assay [16] it was 0.0164 (inactive); in assay [17], 0.381 (inactive); in assay [18] it was 0.776 (inactive); in [19], -0.505. In addition, the composite z-score in assay [14] was 0.0596 (inactive); in [20] it was 0.0674.
As to `CC(=O)N1CC(C(O)C2C=CC3C(=O)NC(=O)C3N2Nc2ccc(Cl)cc2Cl)c2ccccc21` (stereo not given), the z-score in assay [1] was 1.08; in assay [2] it was -0.753; in [3] it was 0.46; in [4] it was -0.452; in assay [5] it was 0.0876; in assay [6] it was -1.29. The z-score is -0.229 (inactive) in assay [7]; -0.212 in assay [8]; 0.644 in [9]; -0.554 (inactive) in assay [10]; -1.59 in assay [11]; -2.62 (inactive) in assay [12]. Moreover, the z-score was -0.731 (inactive) in [13]; 1.28 (inactive) in [15]; 1.82 (inactive) in assay [16]; -0.306 (inactive) in assay [17]; -0.547 (inactive) in assay [18]; -0.94 in [19]. Moreover, the composite z-score in assay [14] is 0.905 (inactive); in assay [20], 0.277.
`Nc1cc(Br)ccc1C(=O)O`: the z-score was 1.51 in assay [1]; 0.679 in [2]; 0.264 in assay [3]; 1.29 in assay [4]; 0.804 in [5]; 0.799 in [6]. Also, the z-score in [7] is 0.55 (inactive); in assay [8], 0.432; in assay [9], 1.54; in [10], 0.671 (inactive); in assay [11] it was 0.615; in assay [12] it was -0.811 (inactive). Moreover, the z-score in assay [13] was 1.11 (inactive); in assay [15], -0.612 (inactive); in [16] it was -0.127 (inactive); in assay [17], 0.37 (inactive); in [18] it was -0.138 (inactive); in assay [19], 1.29. Also, the composite z-score in assay [14] was -0.627 (inactive); in [20] it was 0.0837.
Turning to `O=C(N1CCOCC1)[C@@]1(CCS(=O)(=O)c2ccccc2)N=C(c2ccc(OCCCO)cc2)O[C@H]1c1ccccc1`, the z-score was 0.723 in assay [1]; -0.614 in assay [2]; 0.491 in assay [3]; 0.201 in assay [4]; 0.614 in [5]; 0.271 in assay [6]. The z-score in assay [7] was -0.277 (inactive); in [8], -0.489; in [9], -0.617; in assay [10], -0.223 (inactive); in [11] it was -0.285; in [12], 1.24 (inactive). Also, the z-score in [13] is -0.986 (inactive); in [15], 1.02 (inactive); in assay [16], 0.0235 (inactive); in assay [17], 0.0835 (inactive); in assay [18], 0.0231 (inactive); in assay [19], -1.09. The composite z-score was 0.225 (inactive) in assay [14] and 0.3 in [20].

Values taken from PubChem BioAssay.
